# Experimental data: PubChem BioAssay (NCATS)
# Inconclusive results are not listed. A call without a number means that no potency is given here. Active and inactive are the calls of the source. The call rests on the fitted dose curve.
# Assays:
# [1] = Cytotoxicity counterscreen for inhibitors of SARS-CoV-2 cell entry (AID 1645845); further: nearly all actives have a fitted effect of over 50% in size
# Method in brief: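 After a 15 min room-temperature ATPLite 1step step, luminescence reflected ATP remaining in HEK293-ACE2 cells exposed to compound for 1 h plus 48 h at 37 C, with percent activity set by cell and no-cell controls.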
# [2] = Primary qHTS to identify inhibitors of SARS-CoV-2 cell entry (AID 1645846); settings: activity change, negative = inhibition: at 57.1 µM (top of the series) unless noted; further: nearly all actives have a fitted effect of over 45% in size; further: potency means the concentration at half of the fitted maximal effect
# Method in brief: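 Entry measured by luciferase signal 48 h after adding SARS-CoV-2-S pseudotyped MLV particles to HEK293-ACE2 cells preincubated 1 h with compounds. Normalisation: bald particles and spike particles.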
Structure (SMILES),Potency [1],Potency [2]
Nc1nc2ncc(CNc3ccc(C(=O)N[C@@H](CCC(=O)O)C(=O)O)cc3)nc2c(=O)[nH]1,inactive,inactive
Nc1ccn([C@H]2CC[C@@H](CO)O2)c(=O)n1,inactive,inactive
Cc1c(C)c2c(c(C)c1OC(=O)CCC(=O)OCCO)CC[C@@](C)(CCC[C@H](C)CCC[C@H](C)CCCC(C)C)O2,inactive,28.2 µM (active)
CCC(=O)O[C@]1(C(=O)COC)[C@@H](C)C[C@H]2[C@@H]3CCC4=CC(=O)C=C[C@]4(C)C3(F)[C@@H](O)C[C@@]21C (stereo not given in full),inactive,inactive
CC(C)(C)NCC(O)COc1cccc2c1CCC(=O)N2 (stereo not given),inactive,inactive
